Holding throughout (set-up): scale not given: direction of the effect not stated beside the values
Test [1] addresses Protein translocase subunit SecA (Escherichia coli (strain K12)) (UniProt P10408). The test can be described thus: Assay to Identify E. coli SecA ATPase Inhibitors. It is filed as functional. To be noted: 30 µM.
For test [2], the target named is T1, Ubiquitin-activating enzyme e1, putative (Leishmania donovani (strain BPK282A1)) (UniProt E9BSI1).
T1 sequence (whole entry): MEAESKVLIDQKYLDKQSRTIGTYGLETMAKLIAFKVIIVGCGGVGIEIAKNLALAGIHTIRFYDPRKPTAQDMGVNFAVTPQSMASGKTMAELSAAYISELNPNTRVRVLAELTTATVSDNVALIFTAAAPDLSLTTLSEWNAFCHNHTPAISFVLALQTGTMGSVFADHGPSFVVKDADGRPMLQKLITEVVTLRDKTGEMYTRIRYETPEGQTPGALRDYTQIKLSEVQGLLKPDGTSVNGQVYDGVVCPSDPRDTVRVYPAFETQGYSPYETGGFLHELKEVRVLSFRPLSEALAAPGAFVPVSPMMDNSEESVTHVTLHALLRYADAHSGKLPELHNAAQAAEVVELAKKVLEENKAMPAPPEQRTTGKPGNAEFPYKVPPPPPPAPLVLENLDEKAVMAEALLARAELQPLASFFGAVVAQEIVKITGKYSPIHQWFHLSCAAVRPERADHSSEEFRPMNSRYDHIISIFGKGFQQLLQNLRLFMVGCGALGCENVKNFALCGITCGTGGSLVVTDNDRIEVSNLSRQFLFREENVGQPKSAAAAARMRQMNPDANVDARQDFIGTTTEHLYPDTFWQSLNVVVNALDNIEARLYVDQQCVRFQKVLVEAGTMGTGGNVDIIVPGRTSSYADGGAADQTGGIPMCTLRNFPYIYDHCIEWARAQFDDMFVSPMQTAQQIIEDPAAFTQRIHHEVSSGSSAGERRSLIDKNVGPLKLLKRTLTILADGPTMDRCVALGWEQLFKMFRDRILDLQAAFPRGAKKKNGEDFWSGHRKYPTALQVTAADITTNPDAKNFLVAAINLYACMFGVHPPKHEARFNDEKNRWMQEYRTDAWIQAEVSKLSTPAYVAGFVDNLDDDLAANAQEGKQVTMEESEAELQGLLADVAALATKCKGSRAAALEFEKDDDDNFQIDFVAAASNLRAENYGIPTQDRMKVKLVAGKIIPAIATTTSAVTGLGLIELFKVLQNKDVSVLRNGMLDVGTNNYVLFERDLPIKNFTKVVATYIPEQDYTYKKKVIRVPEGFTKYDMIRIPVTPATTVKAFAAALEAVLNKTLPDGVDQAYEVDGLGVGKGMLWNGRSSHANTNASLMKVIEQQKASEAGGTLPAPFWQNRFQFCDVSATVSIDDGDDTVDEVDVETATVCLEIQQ
The test is described as follows: Leishmania donovani Ubiquitin Activating Enzyme (LdE1). In kind it is functional. To be noted: 30 µM.

Test [3] deals with AMP-activated protein kinase, AMPK (Homo sapiens) (UniProt P54646+O43741+P54619+Q9UGJ0+Q9Y478+Q13131+Q9UGI9). The test is described as follows: AMP-dependent Kinase enzyme assay. An in vitro enzyme assay that detects ADP turnover that is directly proportional to AMPK activity. This uses naive AMPK that is activated during the assay with MK-8722. In kind it is functional. To be noted: 30 µM.

Test [4] deals with Sialic acid-binding Ig-like lectin 9 (Homo sapiens) (UniProt Q9Y336). The test is described as follows: Hs-Siglec9 ALPHAscreen SOP 20170721. To be noted: 10 µM. On the technique in general: In Alpha technology, singlet oxygen from a donor bead excites a nearby acceptor bead.
Sequence of Sialic acid-binding Ig-like lectin 9 (Homo sapiens) (Q9Y336 whole entry): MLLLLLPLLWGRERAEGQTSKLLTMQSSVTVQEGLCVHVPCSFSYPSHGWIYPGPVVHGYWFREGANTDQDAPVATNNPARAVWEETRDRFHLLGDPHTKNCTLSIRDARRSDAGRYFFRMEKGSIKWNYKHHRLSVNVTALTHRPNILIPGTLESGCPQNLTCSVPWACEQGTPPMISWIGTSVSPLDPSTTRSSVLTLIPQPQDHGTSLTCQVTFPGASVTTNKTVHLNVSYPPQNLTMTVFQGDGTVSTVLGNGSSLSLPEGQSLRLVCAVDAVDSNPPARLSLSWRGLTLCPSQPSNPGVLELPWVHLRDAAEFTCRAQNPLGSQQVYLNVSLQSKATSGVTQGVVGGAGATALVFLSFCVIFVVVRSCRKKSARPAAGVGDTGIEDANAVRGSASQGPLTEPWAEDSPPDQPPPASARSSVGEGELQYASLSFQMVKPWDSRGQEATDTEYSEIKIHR
A further test relates to Trypanosoma cruzi. The test is described as follows: Trypanosoma cruzi phosphomannomutase and mannose-1-phosphate guanylyltransferase assay. It is filed as functional. To be noted: 10 µM.
For test [5], the target named is T2, Arginase-2, mitochondrial (Homo sapiens) (UniProt P78540).
T2 sequence (whole entry): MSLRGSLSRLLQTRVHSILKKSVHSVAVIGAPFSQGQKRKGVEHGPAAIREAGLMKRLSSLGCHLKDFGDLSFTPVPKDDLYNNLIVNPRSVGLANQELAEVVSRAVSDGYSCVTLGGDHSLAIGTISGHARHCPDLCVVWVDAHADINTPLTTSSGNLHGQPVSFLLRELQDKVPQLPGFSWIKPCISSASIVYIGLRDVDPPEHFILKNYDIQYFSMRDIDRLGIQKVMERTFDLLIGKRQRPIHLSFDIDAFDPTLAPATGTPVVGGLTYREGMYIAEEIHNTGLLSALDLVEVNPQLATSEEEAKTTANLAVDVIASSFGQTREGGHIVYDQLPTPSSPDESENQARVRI
The test is described as follows: in vitro enzyme assay to detect the production of urea directly proportional to the activity of Arginase II. Note: in the data most compounds retested in dose-response had high values. It is filed as functional. To be noted: 33.3 µM.

Test [6] addresses T3, Proteasome subunit beta (Trypanosoma cruzi) (UniProt O96673).
T3 sequence (whole entry): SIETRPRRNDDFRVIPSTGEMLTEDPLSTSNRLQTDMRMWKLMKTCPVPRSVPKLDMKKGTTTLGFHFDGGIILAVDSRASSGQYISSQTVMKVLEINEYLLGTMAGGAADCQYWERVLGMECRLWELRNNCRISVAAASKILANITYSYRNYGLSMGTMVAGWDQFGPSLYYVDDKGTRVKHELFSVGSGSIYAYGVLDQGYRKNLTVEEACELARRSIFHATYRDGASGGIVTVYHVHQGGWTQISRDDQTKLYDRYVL
The test is described as follows: Trypanosoma cruzi proteasome chymotrypsin-like activity (TcProtChymo) assay. Note: in the data most compounds retested in dose-response had high values. It is filed as functional. To be noted: 9.37 µM.

For a further test, the species on record is Homo sapiens. The test is described as follows: To identify inhibition of the IFN signalling (Jak-Stat) pathway via expression of an eGFP reporter gene under the control of an IFN-stimulated response element (ISRE) containing MxA promoter. In kind it is functional. To be noted: 30 µM.
Test [7] concerns the target T4, Tyrosyl-tRNA synthetase, putative (Trypanosoma cruzi (strain CL Brener)) (UniProt Q4DSP6).
T4 sequence (whole entry): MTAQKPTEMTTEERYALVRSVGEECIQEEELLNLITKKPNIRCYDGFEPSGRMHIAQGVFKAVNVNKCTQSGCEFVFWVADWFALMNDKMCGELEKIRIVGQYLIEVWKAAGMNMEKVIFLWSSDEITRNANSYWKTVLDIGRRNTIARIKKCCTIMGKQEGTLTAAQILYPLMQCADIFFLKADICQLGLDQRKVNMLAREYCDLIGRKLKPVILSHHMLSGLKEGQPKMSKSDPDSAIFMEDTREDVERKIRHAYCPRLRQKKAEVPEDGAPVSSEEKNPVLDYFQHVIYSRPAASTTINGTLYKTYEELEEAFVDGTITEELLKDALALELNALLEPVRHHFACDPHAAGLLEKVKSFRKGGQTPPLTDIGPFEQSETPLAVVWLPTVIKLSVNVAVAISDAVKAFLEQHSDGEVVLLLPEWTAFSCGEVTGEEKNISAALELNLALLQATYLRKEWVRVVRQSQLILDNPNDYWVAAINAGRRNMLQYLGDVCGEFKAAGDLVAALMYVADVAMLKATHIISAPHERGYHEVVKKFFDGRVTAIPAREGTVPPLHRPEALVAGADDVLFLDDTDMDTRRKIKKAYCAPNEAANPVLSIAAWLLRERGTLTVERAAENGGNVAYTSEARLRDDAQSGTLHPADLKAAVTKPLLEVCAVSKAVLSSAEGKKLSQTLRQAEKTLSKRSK
The test is described as follows: Trypanosoma cruzi tyrosyl tRNA synthetase (TcYRS) _High Tyrosine SOP. Note: in the data most compounds retested in dose-response had high values. In kind it is functional. To be noted: 30 µM.

For test [8], the target named is T4, Tyrosyl-tRNA synthetase, putative (Trypanosoma cruzi (strain CL Brener)). The test can be described thus: Trypanosoma cruzi tyrosyl tRNA synthetase (TcYRS) SOP. It is filed as functional. To be noted: 30 µM.
In test [9] the target is Chromo domain-containing protein 1 (Saccharomyces cerevisiae (strain ATCC 204508 / S288c) (Baker's yeast)) (UniProt P32657). The test is described as follows: ScCHD-1 Enzyme Inhibition Assay. Note: in the data most compounds retested in dose-response had high values. It is filed as functional. To be noted: 30 µM.
Sequence of Chromo domain-containing protein 1 (Saccharomyces cerevisiae (strain ATCC 204508 / S288c) (Baker's yeast)) (P32657 whole entry, the tested form may be a part): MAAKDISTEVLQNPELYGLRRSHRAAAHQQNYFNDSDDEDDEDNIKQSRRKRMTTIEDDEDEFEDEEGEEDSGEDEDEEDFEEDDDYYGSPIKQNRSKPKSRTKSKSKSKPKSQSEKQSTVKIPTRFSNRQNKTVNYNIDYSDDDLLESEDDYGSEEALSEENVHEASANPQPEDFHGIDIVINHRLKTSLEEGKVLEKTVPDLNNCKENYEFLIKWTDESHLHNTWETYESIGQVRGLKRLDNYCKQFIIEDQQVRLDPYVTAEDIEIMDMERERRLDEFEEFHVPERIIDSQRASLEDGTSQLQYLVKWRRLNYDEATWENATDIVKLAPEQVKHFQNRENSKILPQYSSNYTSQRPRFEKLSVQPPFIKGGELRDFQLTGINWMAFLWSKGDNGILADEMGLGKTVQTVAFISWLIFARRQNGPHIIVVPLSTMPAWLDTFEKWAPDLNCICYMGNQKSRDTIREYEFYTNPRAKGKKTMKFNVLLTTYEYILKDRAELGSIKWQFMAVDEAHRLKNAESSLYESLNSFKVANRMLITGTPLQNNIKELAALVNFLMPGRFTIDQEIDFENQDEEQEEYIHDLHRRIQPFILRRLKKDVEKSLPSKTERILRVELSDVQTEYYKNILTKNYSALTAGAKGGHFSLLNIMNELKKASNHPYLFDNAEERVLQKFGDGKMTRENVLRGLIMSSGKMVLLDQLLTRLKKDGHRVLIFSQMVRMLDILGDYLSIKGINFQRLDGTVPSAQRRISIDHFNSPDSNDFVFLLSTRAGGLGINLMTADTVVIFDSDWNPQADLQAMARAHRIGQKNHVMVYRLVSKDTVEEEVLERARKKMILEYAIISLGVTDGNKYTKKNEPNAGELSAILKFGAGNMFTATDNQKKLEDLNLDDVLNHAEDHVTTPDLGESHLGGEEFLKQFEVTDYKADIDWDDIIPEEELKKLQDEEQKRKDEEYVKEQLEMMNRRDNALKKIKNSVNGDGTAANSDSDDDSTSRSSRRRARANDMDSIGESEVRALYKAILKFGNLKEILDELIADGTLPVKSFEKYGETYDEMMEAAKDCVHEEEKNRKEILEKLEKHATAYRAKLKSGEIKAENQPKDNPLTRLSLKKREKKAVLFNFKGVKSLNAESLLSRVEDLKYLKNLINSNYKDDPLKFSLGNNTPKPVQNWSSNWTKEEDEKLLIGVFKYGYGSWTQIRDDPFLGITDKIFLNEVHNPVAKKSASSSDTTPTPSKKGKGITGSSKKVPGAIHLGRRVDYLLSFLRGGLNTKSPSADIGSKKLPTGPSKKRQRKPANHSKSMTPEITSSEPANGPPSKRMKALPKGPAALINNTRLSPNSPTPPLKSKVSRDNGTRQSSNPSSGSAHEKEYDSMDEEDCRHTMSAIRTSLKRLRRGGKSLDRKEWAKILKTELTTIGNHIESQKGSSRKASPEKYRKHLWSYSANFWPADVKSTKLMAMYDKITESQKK

The structures appear in SMILES notation. For some of these results: Results with a measured potency or affinity are listed apart.

Sequence of Protein translocase subunit SecA (Escherichia coli (strain K12)) (P10408 whole entry): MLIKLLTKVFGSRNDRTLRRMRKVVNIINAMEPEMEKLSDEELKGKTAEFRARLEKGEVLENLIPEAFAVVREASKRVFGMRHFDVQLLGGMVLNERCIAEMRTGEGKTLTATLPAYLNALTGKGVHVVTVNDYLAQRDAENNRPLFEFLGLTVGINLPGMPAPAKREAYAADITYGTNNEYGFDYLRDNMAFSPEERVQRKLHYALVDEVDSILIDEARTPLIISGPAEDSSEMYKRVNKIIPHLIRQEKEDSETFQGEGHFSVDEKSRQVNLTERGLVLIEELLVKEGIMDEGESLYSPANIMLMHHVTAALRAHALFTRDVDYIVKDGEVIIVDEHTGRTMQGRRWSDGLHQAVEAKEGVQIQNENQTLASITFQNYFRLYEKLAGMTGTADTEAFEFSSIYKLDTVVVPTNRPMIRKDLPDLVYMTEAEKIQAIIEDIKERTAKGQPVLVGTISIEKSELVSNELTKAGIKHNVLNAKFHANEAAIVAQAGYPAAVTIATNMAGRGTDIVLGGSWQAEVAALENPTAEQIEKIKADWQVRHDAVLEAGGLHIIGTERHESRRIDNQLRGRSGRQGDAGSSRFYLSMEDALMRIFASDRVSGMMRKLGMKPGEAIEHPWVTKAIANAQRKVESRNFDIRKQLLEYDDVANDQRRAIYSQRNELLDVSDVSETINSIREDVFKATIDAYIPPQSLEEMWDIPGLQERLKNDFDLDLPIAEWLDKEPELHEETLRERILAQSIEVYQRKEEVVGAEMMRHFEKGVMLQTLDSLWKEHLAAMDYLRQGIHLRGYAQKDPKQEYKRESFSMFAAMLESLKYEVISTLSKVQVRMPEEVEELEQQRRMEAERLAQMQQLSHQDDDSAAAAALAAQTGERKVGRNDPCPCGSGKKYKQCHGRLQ

With `c1cnc(-c2cnc(N3CCSCC3)nc2C2CCCO2)cn1` (stereo unspecified), the Percent Effect was -4.61% in test [1]; 6.76% in test [2]; 9.87% in test [3]; 3.27% in test [4]; -5.53% with Trypanosoma cruzi; -1.16% in test [5]. The Percent Effect in test [6] is 9.98%; in the test listed under Homo sapiens it was 10.7%; in test [7], 1.07%; in [8], 6.49%; in test [9] it was -13.3%.
As for `Nc1nc(C2CCN(C(=O)c3cscn3)CC2)cs1`, the Percent Effect was -2.59% in test [1]; 10.7% in [2]; 8.2% in test [3]; -2.11% in test [4]; -3.15% with Trypanosoma cruzi; -3.03% in test [5]. Besides, the Percent Effect in test [6] is 3.96%; in the test listed under Homo sapiens, 18.2%; in test [7], 3.19%; in test [8], 11.5%; in test [9], -5.08%.
`CCC1=N[C@@]2(CC[C@@H]3CN(Cc4ccc(Cl)cc4)C[C@@H]32)C(=O)N1C`: the Percent Effect in test [1] was -4.15%; in test [2], 2.7%; in [3], 3.53%; in test [4] it was 4.31%; with Trypanosoma cruzi, -0.0978%; in test [5], -13.1%. Also, the Percent Effect in test [6] was determined as 16.4%; in the test filed under Homo sapiens it was 14.7%; in test [7] it was 0%; in [8] it was 2.56%; in test [9], 2.84%.
Consider `CN(Cc1ccsc1)C(=O)CS(=O)(=O)Cc1ccc(Cl)c(Cl)c1`, for which the Percent Effect in test [1] is -1.27%; in test [2], -5.2%; in test [3], 10.5%; in test [4] it was -5.21%; with Trypanosoma cruzi it was 7.15%; in test [5] it was 0.21%. In addition, the Percent Effect in [6] is 15.6%; in the test listed under Homo sapiens, 7.44%; in test [7], -13.3%; in test [8], 0%; in test [9] it was -13.1%.
Take `Cc1cc(C)cc(OCCC(=O)N2CCOCC2c2ncon2)c1` (stereo unspecified): the Percent Effect in test [1] was -7.26%; in test [2], 2.7%; in test [3] it was -4.41%; in [4] it was 6.93%; in the test on Trypanosoma cruzi, -5.11%; in test [5], -1.29%. The Percent Effect in test [6] is -1.62%; in the test listed under Homo sapiens it was 4.3%; in test [7] it was 2.97%; in test [8], 11%; in test [9], 0.318%.
For the compound `CCc1ccc(NC(=O)N2C[C@H]3C[C@H](C(=O)NC)[C@@H](C2)O3)cc1`, the Percent Effect is 0.946% in test [1]; 2.6% in test [2]; 6.04% in test [3]; -3.01% in [4]; -0.0986% in the test with Trypanosoma cruzi; 0.645% in [5]. The Percent Effect in [6] stood at 5.4%; in the test filed under Homo sapiens, 11.2%; in test [7], 1.06%; in [8], 6.41%; in [9], 93.4%.
Consider `CCc1nnc2n1CCN(CC(=O)Nc1sccc1C#N)C2`, for which the Percent Effect was -4.04% in [1]; 10.5% in test [2]; -7.74% in test [3]; -3.22% in [4]; -8.68% in the test with Trypanosoma cruzi; 5.4% in [5]. The Percent Effect in test [6] is 12.6%; in the test listed under Homo sapiens it was -5.63%; in test [7], 5.42%; in test [8], 6.17%; in test [9], -3.17%.
For the compound `O=C(c1ncccn1)N1C[C@H]2CCC[C@@]2(COCC2CCOCC2)C1`, the Percent Effect in test [1] was -5.07%; in [2] it was 10.8%; in [3] it was 1.99%; in [4], -7.31%; in the test on Trypanosoma cruzi, 6.16%; in test [5], -0.319%. In addition, the Percent Effect in [6] amounted to 19.9%; in the test listed under Homo sapiens, 25.2%; in [7], 6.49%; in [8], 15.4%; in test [9], 2.35%.
In the case of `Cc1cnn(CCNCc2nc(COc3ccc(F)cc3)no2)c1`, the Percent Effect in test [1] is -2.17%; in test [2] it was 2.63%; in [3], 1.92%; in [4], 0.726%; in the test with Trypanosoma cruzi, 0.94%; in test [5] it was 1.92%. Moreover, the Percent Effect in test [6] is 12.7%; in the test listed under Homo sapiens, 11.9%; in test [7] it was 4.41%; in test [8] it was -29.3%; in test [9], -8.97%.
Regarding `Cn1ncc2c1CN(Cc1cccnc1)CC2COCC1CC1` (stereo unspecified), the Percent Effect is -0.107% in test [1]; 2.74% in test [2]; -3.62% in [3]; 3.4% in [4]; 6.55% in the test on Trypanosoma cruzi; 4.79% in test [5]. Also, the Percent Effect in test [6] is 12.6%; in the test listed under Homo sapiens, -15.1%; in test [7] it was 4.17%; in test [8], 8.64%; in [9] it was -7.87%.
On to `Cc1nc(C2CCN(C(=O)c3ccc(=O)n(C)c3)CC2)c2sccn12`, for which the Percent Effect in test [1] is -2.51%; in test [2] it was 4.05%; in test [3], 3.65%; in [4], 3.19%; in the test on Trypanosoma cruzi, 1.58%; in test [5], -3.02%. Also, the Percent Effect in test [6] was 10.4%; in the test listed under Homo sapiens, 3.58%; in test [7], 3.23%; in test [8] it was 6.49%; in [9] it was -13.8%.

Source of the values: ChEMBL document CHEMBL3988442, “University of Dundee, Small-Polar-MMV Screening Library” (2021).
